Screen size: about 5,500 compounds; about 2,000 (36%) were called active. About 18% were inconclusive and are not listed. Rule as the data show it: active = normalized growth mostly below about 0.91 (no sharp cut-off); inconclusive = no clear call, values can overlap the other calls; inactive = mostly above about 0.92. The list shows a part of the results.
Assay: chemical genetic growth profiling, strain panel (AID 1159580);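 also: tested at 20 µM; growth read once vehicle control cultures reached saturation at 30 °C; 1 = growth at the plate median or of vehicle wells; lower values mean less growth of the strain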
Conditions: S. cerevisiae deletion strains, growth OD
[1] = locus YHR030C, strain SLT2, stronger effect = lower value
[2] = locus YHR079C, strain IRE1, stronger effect = lower value
[3] = locus YJL095W, strain BCK1, stronger effect = lower value
[4] = locus YJR066W, strain TOR1, stronger effect = lower value
[5] = locus YLR113W, strain HOG1, stronger effect = lower value
[6] = locus YNL183C, strain NPR1, stronger effect = lower value
[7] = locus YOR231W, strain MKK1, stronger effect = lower value
[8] = locus YPL256C, strain CLN2, stronger effect = lower value

Measured: normalized growth

OC1(C(F)(F)F)CC(C23CC4CC(CC(C4)C2)C3)=NN1 (centres undefined)
active: locus YAR019C, strain CDC15, stronger effect = lower value 0.867 | locus YBR136W, strain MEC1, stronger effect = lower value 0.889 | locus YBR160W, strain CDC28, stronger effect = lower value 0.891 | locus YDL028C, strain MPS1, stronger effect = lower value 0.847 | locus YDL101C, strain DUN1, stronger effect = lower value 0.897 | locus YDL108W, strain KIN28, stronger effect = lower value 0.892 | locus YDL132W, strain cdc53, stronger effect = lower value 0.872 | locus YDL214C, strain PRR2, stronger effect = lower value 0.642 | locus YDR052C, strain DBF4, stronger effect = lower value 0.882 | locus YDR226W, strain ADK1, stronger effect = lower value 0.859 | locus YDR477W, strain SNF1, stronger effect = lower value 0.505 | locus YER123W, strain YCK3, stronger effect = lower value 0.435 | locus YER133W, strain GLC7, stronger effect = lower value 0.57 | locus YFL009W, strain cdc4, stronger effect = lower value 0.851 | locus YFL029C, strain CAK1, stronger effect = lower value 0.876 | locus YFR019W, strain FAB1, stronger effect = lower value 0.527 | locus YFR028C, strain CDC14, stronger effect = lower value 0.86 | locus YGR040W, strain KSS1, stronger effect = lower value 0.497 | [1] 0.183 | locus YHR205W, strain SCH9, stronger effect = lower value 0.531 | locus YIL147C, strain SLN1, stronger effect = lower value 0.889 | [3] 0.163 | locus YJL157C, strain FAR1, stronger effect = lower value 0.655 | locus YJR016C, strain ILV3, stronger effect = lower value 0.891 | [4] 0.411 | locus YKL067W, strain YNK1, stronger effect = lower value 0.634 | locus YKL101W, strain HSL1, stronger effect = lower value 0.716 | locus YKL193C, strain SDS22, stronger effect = lower value 0.888 | locus YKL203C, strain TOR2, stronger effect = lower value 0.555 | [5] 0.578 | locus YLR133W, strain CKI1, stronger effect = lower value 0.655 | locus YLR403W, strain SFP1, stronger effect = lower value 0.469 | locus YML070W, strain DAK1, stronger effect = lower value 0.643 | locus YMR001C, strain CDC5, stronger effect = lower value 0.881 | locus YMR205C, strain PFK2 (second series), stronger effect = lower value 0.735 | locus YMR277W, strain FCP1, stronger effect = lower value 0.863 | locus YNL006W, strain LST8, stronger effect = lower value 0.892 | locus YNL020C, strain ARK1, stronger effect = lower value 0.659 | locus YNL161W, strain CBK1, stronger effect = lower value 0.898 | locus YNL207W, strain RIO2, stronger effect = lower value 0.867 | locus YNL222W, strain SSU72, stronger effect = lower value 0.876 | locus YNL307C, strain MCK1 (second series), stronger effect = lower value 0.565 | locus YOR061W, strain CKA2, stronger effect = lower value 0.17 | locus YOR119C, strain RIO1, stronger effect = lower value 0.521 | locus YOR329C, strain SCD5, stronger effect = lower value 0.901 | locus YPL031C, strain PHO85, stronger effect = lower value 0.471 | locus YPL153C, strain RAD53, stronger effect = lower value 0.517 | locus YPL204W, strain HRR25, stronger effect = lower value 0.477 | locus YPL209C, strain IPL1, stronger effect = lower value 0.89 | [8] 0.64 | locus YPR025C, strain CCL1, stronger effect = lower value 0.893 | strain TSCII, stronger effect = lower value 0.858
inactive: locus YBL105C, strain PKC1, stronger effect = lower value 0.905 | locus YBR135W, strain CKS1, stronger effect = lower value 0.898 | locus YDL017W, strain CDC7, stronger effect = lower value 0.913 | locus YDR054C, strain cdc34, stronger effect = lower value 0.88 | locus YFR003C, strain YPI1, stronger effect = lower value 0.905 | locus YGR052W, strain FMP48, stronger effect = lower value 0.62 | locus YGR092W, strain DBF2, stronger effect = lower value 0.487 | [2] 0.645 | locus YHR082C, strain KSP1, stronger effect = lower value 0.688 | locus YJL128C, strain PBS2, stronger effect = lower value 0.946 | locus YJR066W, strain TOR1 (second series), stronger effect = lower value 0.718 | locus YKL048C, strain ELM1, stronger effect = lower value 0.884 | [6] 0.618 | locus YOL078W, strain AVO1, stronger effect = lower value 0.893 | locus YOL136C, strain PFK27, stronger effect = lower value 0.715 | [7] 0.637 | locus YPR106W, strain ISR1, stronger effect = lower value 0.915 | locus YPR111W, strain DBF20, stronger effect = lower value 0.875 | strain NNK1, stronger effect = lower value 0.921

CC(=O)OCC(=O)[C@@]1(O)[C@@H](C)CC2C3CCC4=CC(=O)C=C[C@]4(C)[C@@]3(F)[C@@H](O)C[C@@]21C (some centres undefined)
inactive: [1] 1.06 | [2] 1.05 | [3] 1.01 | [4] 1 | [5] 0.994 | [6] 0.991 | [7] 1.05 | [8] 1.06

CC1=C(C/C=C(\C)CCC[C@H](C)CCC[C@H](C)CCCC(C)C)C(=O)c2ccccc2C1=O
inactive: locus YAL021C, strain ccr4, stronger effect = lower value 0.99 | locus YAL026C, strain drs2, stronger effect = lower value 0.99 | locus YAL030W, strain snc1, stronger effect = lower value 0.995 | locus YBL061C, strain skt5, stronger effect = lower value 0.997 | locus YBR009C, strain hhf1, stronger effect = lower value 0.977 | locus YBR023C, strain chs3, stronger effect = lower value 0.996 | locus YBR171W, strain sec66, stronger effect = lower value 0.993 | locus YBR231C, strain swc5, stronger effect = lower value 0.989 | locus YBR279W, strain paf1, stronger effect = lower value 0.994 | locus YCL011C, strain gbp2, stronger effect = lower value 0.977 | locus YCL016C, strain dcc1, stronger effect = lower value 0.985 | locus YCL061C, strain MRC1, stronger effect = lower value 0.987 | locus YCL069W, strain vba3, stronger effect = lower value 0.979 | locus YCR088W, strain abp1, stronger effect = lower value 1 | locus YDL005C, strain med2, stronger effect = lower value 0.965 | locus YDL040C, strain nat1, stronger effect = lower value 1 | locus YDR001C, strain nth1, stronger effect = lower value 0.993 | locus YDR069C, strain doa4, stronger effect = lower value 0.975 | locus YDR159W, strain sac3, stronger effect = lower value 0.981 | locus YDR195W, strain ref2 0.963 | locus YDR297W, strain sur2, stronger effect = lower value 0.993 | locus YDR334W, strain swr1, stronger effect = lower value 0.955 | locus YDR335W, strain msn5, stronger effect = lower value 0.99 | locus YDR392W, strain spt3, stronger effect = lower value 0.962 | locus YEL003W, strain gim4, stronger effect = lower value 0.977 | locus YEL037C, strain rad23, stronger effect = lower value 0.994 | locus YEL061C, strain CIN8 (second series), stronger effect = lower value 0.992 | locus YER015W, strain faa2, stronger effect = lower value 0.991 | locus YER016W, strain bim1, stronger effect = lower value 0.982 | locus YER111C, strain swi4, stronger effect = lower value 1 | locus YER155C, strain BEM2 (second series), stronger effect = lower value 0.993 | locus YFR010W, strain ubp6, stronger effect = lower value 0.974 | locus YGL167C, strain pmr1, stronger effect = lower value 0.989 | locus YGL173C, strain kem1, stronger effect = lower value 0.99 | locus YGL227W, strain vid30, stronger effect = lower value 0.997 | locus YGL240W, strain doc1, stronger effect = lower value 0.956 | locus YGL253W, strain hxk2, stronger effect = lower value 1 | locus YHR013C, strain ard1, stronger effect = lower value 0.975 | locus YHR027C, strain rpn1, stronger effect = lower value 0.984 | [1] 0.986 | [2] 0.992 | locus YHR142W, strain chs7, stronger effect = lower value 1 | locus YJL092W, strain hpr5, stronger effect = lower value 0.982 | locus YJL095W, strain BCK1 (second series), stronger effect = lower value 0.995 | [3] 0.998 | locus YJL115W, strain asf1, stronger effect = lower value 0.968 | locus YJL129C, strain trk1, stronger effect = lower value 0.984 | locus YJL154C, strain vps35, stronger effect = lower value 0.984 | locus YJL164C, strain tpk1, stronger effect = lower value 0.974 | locus YJL166W, strain qcr8, stronger effect = lower value 1 | locus YJL187C, strain SWE1, stronger effect = lower value 0.979 | [4] 0.943 | locus YKL160W, strain elf1, stronger effect = lower value 0.998 | locus YKR026C, strain gcn3, stronger effect = lower value 0.996 | locus YKR091W, strain srl3, stronger effect = lower value 0.985 | locus YLL001W, strain dnm1, stronger effect = lower value 0.992 | locus YLL026W, stronger effect = lower value 0.996 | locus YLL041C, strain sdh2, stronger effect = lower value 0.99 | locus YLR027C, strain aat2, stronger effect = lower value 0.992 | [5] 0.953 | locus YLR221C, strain rsa3, stronger effect = lower value 0.981 | locus YLR258W, strain gsy2, stronger effect = lower value 0.983 | locus YLR262C, strain YPT6 (second series), stronger effect = lower value 0.899 | locus YLR320W, strain mms22, stronger effect = lower value 0.992 | locus YLR342W, strain FKS1, stronger effect = lower value 0.999 | locus YLR357W, strain rsc2, stronger effect = lower value 1 | locus YLR370C, strain arc18, stronger effect = lower value 0.99 | locus YLR384C, strain iki3, stronger effect = lower value 0.988 | locus YML120C, strain ndi1, stronger effect = lower value 0.998 | locus YMR058W, strain fet3, stronger effect = lower value 0.973 | locus YMR125W, strain sto1, stronger effect = lower value 0.978 | locus YMR129W, stronger effect = lower value 0.985 | locus YMR205C, strain PFK2, stronger effect = lower value 0.981 | locus YMR231W, strain pep5, stronger effect = lower value 0.99 | locus YNL071W, strain lat1, stronger effect = lower value 0.972 | [6] 0.947 | locus YNL209W, strain ssb2, stronger effect = lower value 0.983 | locus YNL248C, strain rpa49, stronger effect = lower value 0.977 | locus YNL322C, strain KRE1 (second series), stronger effect = lower value 0.998 | locus YNR049C, strain mso1, stronger effect = lower value 1 | locus YOR001W, strain rrp6, stronger effect = lower value 1 | locus YOR070C, strain gyp1, stronger effect = lower value 0.988 | locus YOR080W, strain dia2, stronger effect = lower value 0.986 | locus YOR083W, strain WHI5, stronger effect = lower value 0.992 | locus YOR106W, strain vam3, stronger effect = lower value 0.964 | [7] 0.979 | locus YOR265W, strain rbl2, stronger effect = lower value 0.985 | locus YOR270C, strain vph1, stronger effect = lower value 0.871 | locus YOR290C, strain snf2, stronger effect = lower value 0.987 | locus YPL051W, strain arl3, stronger effect = lower value 0.988 | locus YPL078C, strain atp4, stronger effect = lower value 0.996 | locus YPL106C, strain sse1, stronger effect = lower value 0.871 | locus YPL240C, strain hsp82, stronger effect = lower value 0.97 | [8] 0.944
active: locus YDR137W, strain rgp1, stronger effect = lower value 0.772
